What was measured:
Assay in all cases: PBM binding z-score (relative to random genomic background probes); higher = stronger binding; sequences stand for … in GC…GCGATTGACAGCGTAGAATGAAGG
[1] = system: RARb homodimer (NR concentration 270 nM)
Method in brief: (§1)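 Probes were double-stranded and carried 34-nt variable regions with direct-repeat seeds, single-nucleotide variants, half-site ablations and random human genomic background sequences, printed on custom Agilent 4×180K protein-binding microarrays. Arrays were incubated 1 h with ligand-free nuclear receptor dimers in PBS pH 7.4, 2% milk, 0.02% Triton X-100, 1 mM DTT, 0.2 mg/mL BSA and 0.4 mg/ml salmon testes DNA. Antibodies against each partner (one per run) detected binding, and scanned fluorescence was regression-normalized. Binding z-scores use the random background probes as reference.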

[2] = system: RARg:RXRa (NR concentration 270 nM, RXRa partner concentration 90 nM)
Method in brief: as §1

[3] = system: RARg homodimer (NR concentration 270 nM)
Method in brief: as §1

[4] = system: RXRa DBDmut IVT, anti-RXR (DBD mutation: RXRa K156A/R161A, NR concentration 90 nM)
Method in brief: as §1

[5] = system: RXRa homodimer (NR concentration 180 nM)
Method in brief: as §1

[6] = system: THRa:RXRa (NR concentration 90 nM, RXRa partner concentration 90 nM)
Method in brief: as §1

[7] = system: THRa homodimer (NR concentration 90 nM)
Method in brief: as §1

[8] = system: VDR homodimer (NR concentration 270 nM)
Method in brief: as §1

Row | Sequence | PBM binding z-score [1] | PBM binding z-score [2] | PBM binding z-score [3] | PBM binding z-score [4] | PBM binding z-score [5] | PBM binding z-score [6] | PBM binding z-score [7] | PBM binding z-score [8]
1 | CGTCCAAGGTCAAACGTCAGTGAAGAGATGACGG | 3.94 | 6.09 | 6.4 | 3.98 | 6.29 | 3.76 | 2.1 | 3.22
2 | GGAAAGAGGGCATTCGAGTTGATAGCATGGCGAT | 1.42 | 1.81 | 1.82 | 2.67 | 1.32 | 3.61 | -0.358 | 2.71
3 | CAAACTAGGTGAAAGGTCAAAGTCGAGCCAACCA | 4.61 | 7.35 | 6.17 | 2.27 | 8.91 | 4.19 | 1.31 | 2.49
4 | ATACCAAGCTGATCGTGAGGTCGTTGATACTAAC | 1.07 | 0.355 | 0.15 | 0.629 | 0.837 | 2.12 | 1.76 | 2.35
5 | TGTCAAAGTTCAAATGTAACGTAAGTATCCACAC | 3.94 | 5.53 | 5.93 | 4.69 | 5.3 | 2.16 | -0.283 | 4.11
6 | TTGCCTAGGTCATGGGCCAGTATACCACGCGAAC | 3.1 | 4.39 | 4.41 | 0.413 | 3.94 | 3.35 | 1.54 | 0.622
7 | ATATGTAGGTTAGCTGGGGTCATTCAAACTAGGC | 4.02 | 4.22 | 3.15 | 2.15 | 5.57 | 5.16 | 3.52 | 5.71
8 | CGTCCAAGGTCAATACTAGGTCAGTGAAAGCATT | 5.1 | 6.92 | 6.34 | 3.51 | 4.84 | 4.42 | 3 | 2.44
9 | CCTACTGGGCCATCAGGACATTGATATCAACGTT | 0.152 | 0.263 | 0.554 | -0.317 | -0.395 | 1.41 | 1.27 | 0.257
10 | CAAACTAGGGCAAGAGGTCAAAGTCCGCTTCCCG | 5.19 | 6.21 | 5.15 | 1.74 | 6.17 | 3.87 | 1.23 | 3.3
11 | ATCGAAAGGACGACGAGGTGAGTATACACCGTTT | 0.685 | 1.09 | 1.42 | -0.192 | 0.371 | 1.42 | 0.601 | 0.0497
12 | CGAACTAGGTCATCCAGGATAGTGAATACATTGA | 3.03 | 3.82 | 4.37 | 2.18 | 2.75 | 3.26 | 1.49 | 0.935
13 | CTTGCTAGGTCATGGTCAGCTAATCTACAGTATG | 3.07 | 3.94 | 4.57 | 1.95 | 2.77 | 2.96 | 1.27 | 0.195
14 | CGAACTCGGTCATTGACAGGACAGTGAATAGTAA | 1.42 | 2.12 | 2.49 | 0.678 | 0.736 | 0.661 | -0.331 | 0.676
15 | AGAATGAGGATATTAAGATCAGGGAATTGCGGTC | -0.295 | 0.0101 | 0.354 | 0.0131 | 0.0885 | 0.447 | -0.112 | 0.17
16 | AATACAGGGTCACTAGGCCAGAGTCGGTACGAAT | 3.25 | 5.29 | 4.87 | 2.71 | 5.3 | 3.43 | 1.24 | 2.7
17 | TCTAGTTGGTCAAAGGTCACACAGTCGAAATGCG | 5.27 | 7.05 | 6.38 | 1.73 | 8.22 | 4.12 | 2.06 | 2.98
18 | CCTTACGGGTCACTCCAGGTAATAGCATCGGAGT | 2.75 | 4.2 | 4.02 | 1.48 | 4.32 | 4.97 | 0.347 | 1.19
19 | CTACCAAGGTAAACAAGGTCGTTGATTACTATTC | 1.18 | 0.545 | 0.535 | 1.34 | 1.06 | 3.2 | 1.5 | 2.04
20 | CGAATTAGGTCATCCAGGACAGTGAATACATTGA | 3.34 | 4.29 | 5.18 | 2.45 | 3.1 | 4.01 | 2.77 | 2.04
21 | CCTTACGGGTAACTGACAGGTTATAGCATTTGGA | 0.321 | 0.742 | 0.501 | 0.0265 | 0.525 | 0.456 | -0.293 | -0.157
22 | ACCGAAAGGTCGAGGTGAGTATAGAGAAAGGGAA | 2.81 | 4.28 | 4.43 | 0.832 | 4.35 | 2.94 | 0.707 | 0.402
23 | ACAATGAGGTTACCAAAGATCAGGGAAACGCTTG | 1.14 | 2.27 | 2.07 | 1.4 | 2.9 | 2.77 | 1.14 | 0.706
24 | GCATAAAGGTAATACAAGGTGAAAGTCCGATTGT | 1.18 | 1.15 | 0.92 | 0.231 | 1.32 | 4.64 | 0.994 | 0.291
25 | ATATGTAGGTTCGCTGGGGTCATTCAGACTAGGC | 3.35 | 4.07 | 2.35 | 3.6 | 5.54 | 4.11 | 3.34 | 9.1
26 | TCTAGTTGGACACGGAGGTCACACACGACGGGTA | 4.2 | 3.95 | 3.96 | 0.997 | 4.47 | 3.6 | 2.32 | 2.67
27 | ATATGTCGGTTACATCCGGGTCATTCAGGCTATG | 2.58 | 2.37 | 1.71 | 0.511 | 2.45 | 3.31 | 2.52 | 3.41
28 | GCAGACAGGTGAAAAGCAGGTAACTCAGGGTGGC | 0.095 | 0.178 | -0.088 | -0.616 | 0.348 | 1.28 | -0.428 | -0.329
